# hcGAS inh: blocks human cGAS activity. Q8N884. recombinant h-cGAS, ATP depletion, Kinase-Glo luminescence. inhibition, % at 12.5 µM. 290,000 tested, 0.081% active. AID 1259398;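 further: 0% = vehicle reaction and 100% = reaction without DNA for no activity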
# NPYLR7 agonist: mosquito NPYLR7 agonism | HEK293T NPYLR7/Galpha15, GCaMP6s calcium fluorescence | activation, % at 10 µM | 270,000 tested, 0.15% active | AID 1259423; in the data active means activation above about 40%;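 further: 0% = vehicle and 100% = reference agonist at the receptor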
# mcGAS lum: inhibitors of mouse cGAS; recombinant cGAS, Kinase-Glo ATP depletion luminescence; inhibition, % at 12.5 µM; 160,000 tested, 0.15% active; Q8C6L5;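 further: 0% = negative control wells and 100% = reference inhibitor with no enzyme activity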
# * = called active by the depositor; . = no result given; ! = a repeat was not active. The list is not random: actives were taken first. Their share in the collection is about 0.24%. Unless noted, no stated cut-off is given here; in the data, active means inhibition above about 40%; inactive means the rest.
SMILES,hcGAS inh,NPYLR7 agonist,mcGAS lum
Cc1ccc(CN(C(=O)c2cc3cc(Cl)ccc3[nH]2)C(C)C)o1,-6,118*,.
CCNC(=O)C1CCN(Cc2ccc(Cl)s2)CC1,-14,5,.
CC(Cn1ccnc1)NC(=O)NCC(C)(C)c1ccccc1F (stereo not drawn),43*,0,.
COc1ccccc1-c1cccc(C(=O)N2CCc3[nH]ncc3C2)c1,1,-3,1
COc1cc([N+](=O)[O-])ccc1-c1ccc(/C=C2/NC(=S)NC2=O)o1,-3,1,-1
O=C(Cn1nc2c(c1NC(=O)Cc1cccs1)CSC2)NCCc1ccccc1,0,6,0
COc1ccc(CN2CCN(Cc3cccc(C(C)=O)c3)CC2CCO)c(F)c1 (stereo not drawn),-3,-6,.
CCOc1cc(/C=C2/C(=N)N3C=CSC3=NC2=O)cc(Br)c1OC(=O)c1ccco1,-1,-1,5
COc1ccccc1-n1c(SCC(=O)c2ccccc2)nc2c(c1=O)SCC2,-6,-6,.
CCOC(=O)C1=C(C)NC(C)=C(C(=O)OCC)C1c1cc(Cl)ccc1OC(F)F,-6,50*,-3
CCCc1[nH]n(-c2cccc(Cl)c2)c(=O)c1/C=C1\NC(=O)N(Cc2ccc(C)cc2)C1=O,7,-2,1
CCOC(=O)C(C#N)=CNc1cnccn1,-1,11,-4
O=C(Cc1nc2cc(-c3ccc(Cl)cc3Cl)sc2c(=O)[nH]1)NC1CCCC1,-5,4,-18
CCCCN(CC(=O)N(Cc1cccn1C)CC(C)C)C(=O)c1ccc(OC)cc1,-12,-6,-7
Nc1c(C=C2C=CC(=O)C=C2)c(=O)nc2sc(-c3ccccc3Cl)nn12,42*,-3,.
c1ccc(C2=Nc3ncnn3C(c3ccccc3)C2)cc1 (stereo not drawn),5,1,1
O=[N+]([O-])c1cccc(C(Nc2nc3c(s2)CCCC3)c2ccc3cccnc3c2O)c1 (stereo not drawn),42*,-2,2
COc1ccc(S(=O)(=O)NC(C)c2ccncc2)cc1F (stereo not drawn),-15,2,.
Cc1ccc(-n2ncc3c(=O)n(NC(=O)C4CCCCC4)cnc32)cc1,-3,14,.
COc1cc(C(=O)C=Cc2ccc(OC(F)F)cc2)ccc1O,-1,-6,35
Cc1cc(O)c(C=O)c2c1C(=O)Oc1c(COC(=O)/C=C/C(=O)O)c(O)c(C(=O)O)c(C)c1O2,69*,.,67*
O=C(NN1C(=O)C2C3C=CC(C4CC34)C2C1=O)c1cccc(Cl)c1 (stereo not drawn),-4,6,85*
COc1cccc(F)c1-c1ccc(C(O)CN2CCOCC2)cc1 (stereo not drawn),7,-4,1
CCOc1ccc(S(=O)(=O)Nc2cc(Sc3ncn[nH]3)c(O)c3ccccc23)cc1,-7,-10,8

# Source: PubChem BioAssay (Fisher Drug Discovery Resource Center)
